From ChEMBL document CHEMBL4513216, “Probing the Open Global Health Chemical Diversity Library for Multistage-Active Starting Points for Next-Generation Antimalarials” (ACS Infect Dis, 2020) come the findings set out here.

Hit rate of the full screen: of about 69,000 compounds, about 8,600 (12%) showed an effect of 50% or more. Only a selection was taken, and strong results are over-represented in it overall.

This test concerns Plasmodium berghei. The test is described as follows: Screen against P. berghei liver stage (PbLuc), transformed with Luciferase, at 10uM. The settings on record: tested at 10 uM. It counts as functional, HepG2.
`CC(C)NC(=O)c1nnn(-c2ccccc2)c1C1CC1`: the INHIBITION is -65.5%. As to `CCOC(=O)N1CC2(CCNCC2)c2cc(Cl)ccc21`, the INHIBITION is 21.1%. On to `Cc1cccc(OCCC(=O)NCC2CN(C)CCO2)c1C` (configuration not stated), for which the INHIBITION is on record as -36.85%. As for `Cc1ccc(-n2cnc(Cl)c2CO)cc1`, the INHIBITION is reported as 40.9%. `COCC1CCCN(C(=O)c2ccccc2NCc2cccnc2)C1` (configuration not stated): the INHIBITION was 18.9%. For `Cn1nnc2c1CCN(Cc1ccco1)C2COCc1ccccc1` (configuration not stated), the INHIBITION was found to be -48.4%. As to `Cc1cc(CN2CCN(c3nn4cc(C)nc4s3)CC2)on1`, the INHIBITION is recorded as 37%.

As for `CC(NC(=O)N1CCC(CO)CC1)c1csc2ccccc12` (configuration not stated), the INHIBITION was 55.5%. Regarding `CC(=O)N1CCN([C@@H]2CCC[C@@H](NC(=O)c3cccnc3)[C@H]2O)CC1`, the INHIBITION was 8.53%.

As to `CC(C(=O)NCc1ccnc(N2CCN(C)CC2)c1)S(C)(=O)=O` (configuration not stated), the INHIBITION is listed as 23.333%. `CCC[C@H]1CN(C(=O)c2cc(-c3cccs3)n(C)n2)C[C@@H]1N`: the INHIBITION was 29.7%. With `Cn1ccc(NCc2cc3cc(F)ccc3o2)n1`, the INHIBITION was -18%. For `CCNC(=O)[C@@H]1C[C@@H](N)CN1C(=O)CCc1ccc(C)c(C)c1`, the INHIBITION was 15.3%. Consider `Fc1cccc(F)c1Cn1c(C2CCCNC2)cc2cccnc21` (configuration not stated), for which the INHIBITION is listed as 30.74%.

On to `O=c1[nH]nc(CCCN2CCOCC2)n1-c1ccc(F)cc1F`, for which the INHIBITION is 39.4%. Take `Cc1nn(Cn2ccc(C(=O)N3CCCCCC3)n2)c(C)c1Cl`: the INHIBITION was determined as 26.9%. With `O=C(CCc1cc2n(n1)CCN(CCCn1cccc1)C2)N1CCCC1`, the INHIBITION turned out to be -1.54%. Regarding `Cc1ccc2c(n1)N(CCn1cccn1)CCN(S(C)(=O)=O)C2`, the INHIBITION was -73.5%. Regarding `CN1CCN(c2ccc(NCc3ccsc3)cn2)CC1`, the INHIBITION is given as 69.3%.

For the compound `CCCn1cc(-c2cc(-c3cc(CC)n[nH]3)c(C#N)c(N)n2)c(C)n1`, the INHIBITION is 64.5%. For `CC(C)N1CCC(C(=O)N2CCCN(c3ccccc3)CC2)CC1`, the INHIBITION is recorded as 33.9%. Consider `COc1cc(Cl)c(NC(=O)c2cc3c([nH]c2=O)CCCC3=O)cc1OC`, for which the INHIBITION is reported as 43.6%.

As for `CCCc1nc(CNc2cc(CS(C)(=O)=O)ccc2Cl)no1`, the INHIBITION is listed as 52.2%. As to `CCn1c(CC2CCN(S(=O)(=O)N3CCCCC3)CC2)nn(C)c1=O`, the INHIBITION was 0.546%.

`CN(C)C(=O)N[C@@H]1CN(C2CCOCC2)[C@@H]2CCCO[C@@H]21`: the INHIBITION is 20.1%.

For `CN(C)C1(C(=O)NC2CCC(Oc3ccccc3C#N)CC2)CCC1` (configuration not stated), the INHIBITION turned out to be 67.4%.

For `CC1(C)CN(CC(O)C(C)(C)C)C(=O)CN(C(=O)c2ccccc2)C1` (configuration not stated), the INHIBITION was 4.07%. As for `Cc1ccccc1-n1cnc(Cl)c1C(=O)O`, the INHIBITION is 24.4%. For `O=C(NCc1nnc2ccccn12)N1CCOC(c2ccsc2)C1` (configuration not stated) the value was 32%; for `CCCn1nnnc1COc1cc(OC)ccc1C(=O)OC`, 18.4%. With `O=S(=O)(NCC1CCCN(Cc2ccccc2F)C1)C1CC1` (configuration not stated), the INHIBITION was found to be 11.5%.

For `CCCn1cc(NC(=O)c2ccncc2)ccc1=O`, the INHIBITION came to 50.8%. The value for `CO[C@@H]1CCC[C@@H](N(C)C(=O)c2cn3cc(C)ccc3n2)[C@H]1O` was -11.125%. With `Cc1cc(C)c2cc(CNCC3CCCO3)c3nn(C)c(=O)n3c2c1` (configuration not stated), the INHIBITION amounted to 55.2%.

As for `Cc1cc(-c2ccc(=O)n(C3CCN(S(=O)(=O)N(C)C)CC3)n2)c(C)o1`, the INHIBITION was -25.3%.

Turning to `O=C(c1cccs1)N1CCCC(c2cc(C(F)F)n3ncnc3n2)C1` (configuration not stated), the INHIBITION worked out at 40%. Regarding `Cc1nn(C)c2nc(N3CCNC(=O)C3C(C)C)sc12` (configuration not stated), the INHIBITION is reported as -47.5%.

Consider `CN(C)c1ncc(C2Nc3ccccc3C3=NCCCN32)cn1` (configuration not stated), for which the INHIBITION is recorded as 9.93%. As for `Cc1cc(C)n(CC2CN(CCOc3cccc(C#N)c3)CCO2)n1` (configuration not stated), the INHIBITION is on record as 20.6%. As for `CN(C1CCN(c2ccccn2)CC1)S(=O)(=O)c1ccc(F)cc1`, the INHIBITION turned out to be 8.13%. For `O=C(c1c2c(NCC3CC3)ncnc2n2ccccc12)N1CCOCC1` the value was 50.7%; for `COCCN1CCc2ncnc(N(C)C)c2CC1`, 33.5%. The value for `CCn1cc(-c2cc(C(F)(F)F)n(CCCN)n2)cn1` was 8.53%. With `CN(C)C(=O)c1cc(S(=O)(=O)N2CCCC2Cn2ccnc2)cn1C` (configuration not stated), the INHIBITION stood at 61.5%. Regarding `CS(=O)(=O)c1cccc(OCC(=O)N2CCCC2c2ccccc2Cl)c1` (configuration not stated), the INHIBITION amounted to 85.2%. The value for `O=S(=O)(c1ccccc1Br)N1CCC2(CC1)OCCS2` was 0.325%. On to `CCCc1nnsc1C(=O)NCC(O)c1ccoc1` (configuration not stated), for which the INHIBITION came to 15.5%. In the case of `CC(C)N(Cc1ccccn1)S(=O)(=O)N1CCCC1c1ccco1` (configuration not stated), the INHIBITION turned out to be 7.515%. `CN(CC(=O)Nc1ccncc1)C1CCCN(c2cccnn2)C1` (configuration not stated): the INHIBITION came to 4.52%. In the case of `c1cnnc(N2CCCC2CNCc2csc(-c3ccco3)n2)c1` (configuration not stated), the INHIBITION stood at 31.95%. `CCN(Cc1noc(C2CCC2)n1)C(=O)c1cn2ccsc2n1`: the INHIBITION is 30%. In the case of `COC[C@]1(O)CCN(C(=O)c2ccc(CN(C)C)o2)CC1(C)C`, the INHIBITION turned out to be 76.5%. Turning to `Fc1ccc(OCCCN2CCCC(Cn3cncn3)C2)cc1` (configuration not stated), the INHIBITION turned out to be 5.9%. Turning to `CCOc1cncc(N2CCN(c3ccccc3O)CC2)n1`, the INHIBITION is on record as 39.7%. For `Cc1nc2c(c(NCCN3CCOCC3)n1)CCN(C)C2` the value was 7.55%; for `OC1(CNCCCN2CCCc3ccccc32)CNCCOC1` (configuration not stated), 45.9%.

For `CCN1CCCC(O)(c2nc(C)c(CCOc3ccccc3Cl)s2)CC1` (configuration not stated), the INHIBITION came to 28%.
